Test results reported in ChEMBL document CHEMBL3988442, “University of Dundee, Small-Polar-MMV Screening Library” (2021).
The campaign covered roughly 48,000 compounds. About 13,000 (27%) showed an effect of 50% or more. The list shows a part of the results.

These compounds were tested on Wolbachia pipientis (assay: Anti-Wolbachia Cell-Based Screen). Conditions: 5 µM.
Format: functional
Design: scale not given: in the data most compounds retested in dose-response had high values

Going from `N#CC1(NC(=O)COc2cc(Cl)cc(Cl)c2)CCOCC1` to `Cc1cccc(C(=O)Nc2ccc(OC3CCOCC3)c(C)c2)n1`, the “Percent Effect” value rises from -7.839% to 4.017%.

Compared with `COc1ccc(CN2C[C@@H]3CC[C@H](C2)N(Cc2snnc2C)C3)cc1`, `CCn1cc(CN2CCCC(COc3ccc(F)cc3)C2)cn1` (centres undefined) is higher in “Percent Effect” value: -1.178% for the first, 31.54% for the second.

Going from `CC(C)OCCC(=O)Nc1ncn(CC(=O)N2CCCCCC2)n1` to `Cc1cc(=O)c(C(=O)Nc2cccc(CCN3CCCC3)c2)c[nH]1`, the “Percent Effect” value rises from -17.71% to -5.108%.

Compared with `CCCS(=O)(=O)N1CCc2onc(CNc3ncccn3)c2C1`, `CCCn1nccc1NC(=O)c1ccc(Cl)c(N2CCNC2=O)c1` is lower in “Percent Effect” value: 6.344% for the first, -10.44% for the second.

Going from `Cc1c(CNCc2nn(-c3ccccc3)c3c2CCC3)cc(C#N)n1C` to `CN(C)c1nc(NCc2ccccc2Cn2cccn2)ncc1F`, the “Percent Effect” value rises from -12.67% to 5.014%.

Going from `Cc1nccn1C1CCCN(C(=O)c2ccc3c(c2)OCCCO3)C1` (centres undefined) to `CCc1nccn1C1CCCN(C(=O)c2ccc3c(c2)OCCO3)C1` (centres undefined), the “Percent Effect” value falls from 112.3% to 89.9%.

Going from `Cc1nccn1C1CCCN(C(=O)c2ccc3c(c2)NC(=O)CO3)C1` (centres undefined) to `CCc1nccn1C1CCCN(C(=O)c2ccc3c(c2)OCO3)C1` (centres undefined), the “Percent Effect” value falls from 3.537% to 0.5679%.

Compared with `CCc1nccn1C1CCCN(C(=O)c2ccnc(N(C)C)c2)C1` (centres undefined), `CC(C)c1nccn1C1CCCN(C(=O)c2ccc3c(c2)OCO3)C1` (centres undefined) is lower in “Percent Effect” value: 1.194% for the first, -3.611% for the second.

Compared with `COc1ccc(CN2CCCC2)cc1Oc1ccc2c(c1)CC(CN)O2` (centres undefined), `COCCCN(Cc1ccncc1)C(=O)C1COc2ccccc2C1` (centres undefined) is lower in “Percent Effect” value: -16.95% for the first, -18.33% for the second.

Compared with `O=C(c1ccc(SC(F)(F)F)cc1)N1CCOCC1c1ncon1` (centres undefined), `COCCN(Cc1ccc(F)cc1Cl)C(=O)c1ccccn1` is higher in “Percent Effect” value: -6.89% for the first, -0.554% for the second.

Going from `CC(C(=O)N(C)Cc1ccc(Br)o1)n1cncn1` (centres undefined) to `CC(C)N(Cc1ccc(C#N)cc1)C(=O)Nc1ccccn1`, the “Percent Effect” value rises from -10.62% to 7.153%.

First: Cc1ccc(CN(C(=O)C(C)NC(N)=O)C2CC2)cc1C (centres undefined)
Second: CC(C)NC(=O)N(Cc1cc(O)nc2ccccc12)C(C)C
The “Percent Effect” value of the first is lower: 10.7% for the first, 134.4% for the second.

Compared with `COCCCN(Cc1cc(O)nc2ccccc12)C(=O)NC(C)C`, `COCCN(Cc1cc(O)nc2ccccc12)C(=O)NC(C)C` is higher in “Percent Effect” value: 116.8% for the first, 129.1% for the second.

First: CC(C)N(CC(N)=O)Cc1csc(Cc2ccccc2)n1
Second: CCCN(Cc1ccccc1O)C(=O)Nc1cnn(CCOC)c1
The “Percent Effect” value of the first is lower: -4.617% for the first, -1.283% for the second.

With `COCCN(Cc1ccccc1Cl)C(=O)c1c(C)cc(C)[nH]c1=O` the “Percent Effect” value was 2.486%.
